Hit rate of the full screen: of about 220,000 compounds, about 16,000 (7.3%) were called active. Inconclusive results (about 25%) are left out. The list comes from a sample in which actives are over-represented; it also holds similar structures and randomly drawn compounds. Unmarked numbers belong to inactive results. The call rests on the fitted dose curve; in most records, active means well fitted inhibition curve with a large enough effect (not every such curve was filed as active); inconclusive means small, poorly fitted or top-dose-only effect, or another doubt; inactive means no such curve, though single readings can be large or run the other way.
target: Aldehyde dehydrogenase 1A1 (Homo sapiens) (UniProt P00352); assay: qHTS Assay for Inhibitors of Aldehyde Dehydrogenase 1 (ALDH1A1); conditions: Purified ALDH1A1, NADH fluorescence, propionaldehyde substrate; series mostly up to 75.3 µM; activity, negative = inhibition: at the top concentration;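 on activity, negative = inhibition: plate controls were no enzyme wells and a reference inhibitor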
Potency means the concentration at half of the fitted maximal effect.

Chain of Aldehyde dehydrogenase 1A1 (Homo sapiens) (P00352 whole entry, looked up): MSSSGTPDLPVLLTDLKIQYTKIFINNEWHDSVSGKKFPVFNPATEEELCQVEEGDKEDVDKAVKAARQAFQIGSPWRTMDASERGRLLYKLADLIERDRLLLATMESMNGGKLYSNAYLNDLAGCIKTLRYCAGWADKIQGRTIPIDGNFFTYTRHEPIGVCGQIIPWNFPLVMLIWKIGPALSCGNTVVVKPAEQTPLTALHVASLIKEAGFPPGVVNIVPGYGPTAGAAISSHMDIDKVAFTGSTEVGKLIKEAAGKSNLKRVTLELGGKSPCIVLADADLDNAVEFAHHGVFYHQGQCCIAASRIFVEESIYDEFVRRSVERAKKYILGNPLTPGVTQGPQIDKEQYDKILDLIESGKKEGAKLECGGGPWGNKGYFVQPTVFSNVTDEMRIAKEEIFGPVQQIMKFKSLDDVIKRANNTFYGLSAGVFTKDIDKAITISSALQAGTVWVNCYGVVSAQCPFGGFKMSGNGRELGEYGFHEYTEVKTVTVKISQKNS

Structure (SMILES) | Potency | activity, negative = inhibition [%]
CSc1nc2ccccc2c(=O)n1Cc1ccc(F)cc1 |  | 8.56
O=C(NCc1ccccc1Cl)c1csc2c1CCCCC2 |  | 5.35
CCN(CC)S(=O)(=O)c1ccc(N2CCOCC2)c(NC(=O)C2COc3ccccc3O2)c1 (stereo not drawn) |  | 9.44
CCOC(=O)c1c(-c2ccc(C)cc2C)csc1NC(=O)CSc1nnnn1C |  | -14.7
Cc1ccc(C(=O)NC(=S)Nc2ccc(N3CCOCC3)cc2)cc1 | 11.2 µM (active) | 
CCc1cccc2c(=O)c(C(=O)NCCCOC)c[nH]c12 | 2 µM (active) | 
CCN(c1ccccc1)S(=O)(=O)c1ccc2[nH]c(=O)[nH]c2c1 |  | -0.299
CCCCNC(=O)c1ccc(-n2c(=S)[nH]c3ccccc3c2=O)cc1 |  | 9.14
Cc1ccc(N2C(=O)C3CC3C2=O)cc1 (stereo not drawn) |  | 2.4
Cc1cc(Cl)ccc1OCCCC(=O)NCc1ccccn1 |  | 5.45
CCCn1c(=S)[nH]c2ccc(C(F)(F)F)cc21 | 17.8 µM (active) | 
O=C1CC(=O)Nc2cc(S(=O)(=O)N3CCN(c4cccc(C(F)(F)F)c4)CC3)ccc2N1 |  | -2.99
COc1cc(-c2nnn(CC(=O)NCc3ccccc3)n2)cc(OC)c1OC |  | 3.6
CC(=O)Nc1ccc(NC(=O)COc2ncnc3ccccc23)cc1 |  | 3.32
Cc1ccc(C(=O)Cn2cccn2)cc1 |  | -4.42
CC(C)C(=O)Nc1c(O)c2ccccc2[nH]c1=O |  | -14.2
CCOC(=O)C1(Cc2cccc(OC)c2)CCCN(S(=O)(=O)c2cccnc2)C1 (stereo not drawn) |  | -6.96
Cc1c(Cl)cccc1NC(=O)CSc1ccc(-c2cccnc2)nn1 |  | 11.5
CCOC(=O)N1CCN(CC(=O)c2c(C)[nH]c3ccccc23)CC1 | 11.2 µM (active) | 
CN1CCN(C(=O)C2C3C=CC(C3)C2C(=O)O)CC1 (stereo not drawn) |  | 14.6
CCOC(=O)CNC(=O)c1nn(-c2cccc(OC)c2)c(=O)c2ccccc12 |  | -2.61
CC1CCC(C(C)C)C(=O)/C1=C\c1ccc(NC(=O)CCC(=O)O)cc1 (stereo not drawn) |  | 0.0468
CC(=O)NC(=S)NNC(=O)c1ccc(Br)cc1 | 11.2 µM (active) | 
O=C(Nc1ccccc1N1CCN(c2ccccc2)CC1)c1cccc(F)c1 |  | -8.56
COc1cc(OC)c(C(=O)OCC(=O)N2CC(=O)Nc3ccccc32)cc1OC |  | -2.57
C=CCNc1nc(Nc2ccc(Cl)cc2)nc(OC)n1 |  | 5.03
CCCCNC(=O)CCNC(=O)c1ccc(C(C)(C)C)cc1 |  | -13.2

Structure (SMILES) | Potency | activity, negative = inhibition [%]
COc1ccc2[nH]c(C)c(CCN(Cc3cccs3)C(=S)Nc3ccccc3OC)c2c1 | 25.1 µM (active) | 
NC(CSC12CC3CC(CC(C3)C1)C2)C(=O)O (stereo not drawn) | 12.6 µM (active) | 
CN(C)c1ccc(/C=C/C(=O)c2ccc(O)cc2)cc1[N+](=O)[O-] | 17.8 µM (active) | 
COC(=O)c1c(NC(=O)CN(c2ccc(C)c(C)c2)S(C)(=O)=O)sc2c1CCCC2 |  | -27.4
O=C(c1ccccn1)c1ncc(C(F)(F)F)cc1Cl |  | 17.1
Cc1ccc(C(c2nnnn2C(C)(C)C)N2CCc3ccccc3C2)cc1 (stereo not drawn) |  | 5.23
FC(F)(F)c1cc(-c2ccco2)nc(N2CCOCC2)n1 |  | 0.194
Cn1c(N)c(C(=O)COC(=O)c2cnc(Cl)c(Cl)c2)c(=O)n(C)c1=O | 8.91 µM (active) | 
Cc1cc(Cl)ccc1NNC(=O)c1snnc1C |  | 4.29
CCOc1ccc(NC(=O)c2cc(C)nc3ccccc23)cc1 |  | 0.296
COc1ccc(C)cc1NC(=O)CCC(=O)Nc1nnc(C(F)(F)F)s1 |  | 4.14
O=C(/C=C/c1cn(-c2ccccc2)nc1-c1ccc2c(c1)OCCO2)NCCCN1CCOCC1 |  | -2.09
O=C(NCC1CCC(C(=O)O)CC1)OCc1ccccc1 (stereo not drawn) |  | -0.584
COc1ccccc1CSc1nc2ccccc2[nH]1 |  | 4.43
COc1ccc([N+](=O)[O-])cc1NC(=O)C(C)OC(=O)C1c2ccccc2Oc2ccccc21 (stereo not drawn) |  | 4.85
COc1ccc(-c2nc(SCC(=O)N3CCOCC3)n[nH]2)cc1 |  | 12.9
COc1ccc(-n2nc3c(c2NC(=O)c2ccc(N4C(=O)CCC4=O)cc2)CSC3)cc1 |  | -1.08
CC(C)n1c(CN2CCN(Cc3ccccc3)CC2)nc2ccccc21 |  | -3.01
CC(C)[C@H](NC(=O)c1ccc(F)cc1)C(=O)OCC(=O)NC(=O)c1cccn1C |  | -0.435
COC(=O)c1ccccc1SC1CC(=O)N(c2cccc(C)c2)C1=O (stereo not drawn) | 17.8 µM (active) | 
C=CCOC(=O)C1=C(C)NC(SCC(=O)OCC)=C(C#N)C1c1ccc(C)cc1 (stereo not drawn) |  | -12.5
O=C(C(=O)N1CCc2ccccc2C1)N1CCc2ccccc2C1 |  | 8.43
COc1ccccc1N1CCN(C(=O)c2ccc(Cl)c(S(=O)(=O)N3CCCC3)c2)CC1 |  | 0.0267
CC1=C/C(=N\OS(=O)(=O)c2ccccc2)C=CC1=O | 11.2 µM (active) | 
CCOc1ccc(C(=O)NC(=S)Nc2ccc(N3CCOCC3)c(Cl)c2)cc1[N+](=O)[O-] | 2.51 µM (active) | 
CNC(=O)CSc1nnnn1-c1ccc(C)cc1C |  | 3.38

From PubChem BioAssay AID1030 (National Center for Advancing Translational Sciences (NCATS), 2008)
